# Measurements taken from paper PMC5540273 (PLoS ONE, 2017).
# Tested on: CSNK1G3
# Conditions: concentration: 1 μM, replicates: in singlicate; n = 1
# 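Note: KINOMEscan kinase panel screen.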
row,Compound,%Inh
1,CCn1c(-c2nonc2N)nc2c(C#CC(C)(C)O)nc(OC[C@H](N)c3ccccc3)cc21 [GSK943949],17%
2,COC(=O)Nc1nc2cc(Oc3ccc(NC(=O)Nc4cc(C(F)(F)F)ccc4F)cn3)ccc2[nH]1.Cl.Cl [GW681170],18%
3,Cl.Cl.NCC(NCc1ccc(-c2ccnc3[nH]ccc23)s1)c1ccccc1 (centres unmarked) [GSK1321565],33%
4,O=c1[nH]cc(-c2ccc(N3CCOCC3)cc2)c2sc(-c3cn[nH]c3)cc12 [GSK2276055],63%
5,c1ccc(-c2cnc3nccnn23)cc1 [AH20685],0%
6,COc1cc(Nc2nccc(-c3c(-c4cccc(NC(=O)c5c(F)cccc5F)c4)nn4ccccc34)n2)cc(OC)c1OC [GSK323521],25%

# Tested on: CSNK2A1
# Conditions: concentration: 1 μM, replicates: in singlicate; n = 1
row,Compound,%Inh
1,Cc1ccc(C)c(NC(=O)NC2CCN(c3ccnc(Nc4ccc(F)cc4)n3)C2)c1 (centres unmarked) [GSK1379720],0%
2,Cl.Cl.NCC(NC(=O)c1cc(-c2ccccc2)c(-c2ccnc3[nH]ccc23)s1)c1ccccc1 (centres unmarked) [GSK1321561],5%
3,CN(C)Cc1ccc(-c2ccc3c(Nc4ccc(Oc5ccccn5)cc4)ccnc3c2)o1 [GW567148],0%
4,COc1cccc(C(=O)Nc2cccc(Oc3ccc4nc(NC(=O)C5CC5)cn4n3)c2)c1,0%
5,CNC(=O)c1ccccc1Nc1nc(Nc2ccc(N3CCOCC3)cc2)ncc1Cl.Cl [GSK1576028],99.8%
6,C[C@@H]1CC[C@@H](C(=O)Nc2ccccc2)CN1c1cc(-c2ccc3c(N)n[nH]c3c2)nc(N)n1 [GSK2286062],54%
7,Cn1cc(-c2ccc3c(c2)CCN3C(=O)Cc2cccc(Cl)c2)c2c(N)ncnc21 [GSK2606590],8%
8,FC(F)(F)c1ccc(/C=C/c2cncnc2Nc2ccc3[nH]c(Cc4ccccc4)nc3c2)cc1 [GW709199],0%
9,COc1cccc(NC(=O)NC2CCN(c3ccnc(Nc4cc(OC)c(OC)c(OC)c4)n3)C2)c1 (centres unmarked) [GSK1379763],12%
10,Fc1ccc(-c2ncn(C3CCNCC3)c2-c2ccnc(Oc3ccc(-c4ccccc4)cc3)n2)cc1 [SB-245391],0%
11,Oc1cc(Nc2ccnc3cc(I)ccc23)ccc1F [GW552771],23%
12,COC(=O)Nc1nc2ccc(Oc3ccc(NC(=O)Nc4cc(C(F)(F)F)ccc4F)cc3)cc2n1C.Cl [GW692089],0%
13,CC(=O)N1CCN(c2ccc(Nc3nccc(-c4sc(C(C)C)nc4-c4cccc(NS(=O)(=O)c5cccc(Cl)c5)c4)n3)cn2)CC1 [GSK1660437],13%
14,Cl.Cl.NCC(C(=O)Nc1cc(Br)c(-c2ccnc3[nH]ccc23)s1)c1ccccc1 (centres unmarked) [GSK1269851],79%
15,CC(C)(C)c1ccc2nccc(Nc3cccc(O)c3)c2c1 [GW856795],0%
16,NCCCC(NC(=O)c1cc(Br)c(-c2ccnc3[nH]ccc23)s1)c1ccccc1.O=C(O)C(F)(F)F.O=C(O)C(F)(F)F (centres unmarked) [GSK1287544],27%
17,Cl.c1ccc(-c2ccc3c(Nc4ccc5[nH]ncc5c4)ccnc3c2)nc1 [GW440137],0%
18,c1ccc(Oc2ccc(Nc3ccnc4cc(-c5ccc(CNCCN6CCOCC6)o5)ccc34)cc2)nc1 [GW567145],0%
19,O=C(Nc1cccc(Oc2ccc3nc(NC(=O)C4CC4)cn3n2)c1)c1ccccc1C(F)(F)F,0%
20,CC(C)c1nc(-c2cccc(NS(=O)(=O)c3c(F)cccc3F)c2F)c(-c2ccnc(Nc3ccc(N4CCOCC4)nc3)n2)s1 [GSK2008607],7%
21,Nc1ncc(-c2cccnc2)c2scc(-c3ccc4c(c3)CCN4C(=O)Cc3ccccc3)c12 [GSK683281],77%
22,Cn1cc(-c2ccc3c(c2)CCN3C(=O)Cc2cccc(F)c2)c2c(N)ncnc21 [GSK2603358],0%
23,Cl.NC(=O)c1cccc(Nc2nccc(Nc3ccc(Oc4c(Cl)cccc4Cl)c(Cl)c3)n2)c1 [GW659009],3%
24,COCCOCCOc1cc2ncc3c4ccc(C#N)cc4[nH]c3c2cc1OC,75%
25,COc1cccc(-c2ccc3c(NC(=O)C4CC4)n[nH]c3n2)c1 [SB-710903],0%
26,Nc1ncc(-c2ccc3nccc(-c4ccncc4)c3c2)cc1S(=O)(=O)N1CCOCC1 [GSK1627798],5%
